Rows were chosen to be rich in hits. Some 27% of all compounds tested hit in one or more screens of this group.
CYP2C19 inh = human CYP2C19 inhibition | AID 778 | inhibition, % at 5 µM | P33261 | CYP2C19 Supersomes, luciferin-H EGE luminescence, 30 min | 96,000 tested, 21% active;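 active means CYP2C19 inhibition above a set limit at 5 µM in the primary screen, cut at about 50% in these data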
sEH activator = soluble epoxide hydrolase (human) activation. purified human sEH enzymatic activity, activator screen. activation, % at 2 µM. 91,000 tested, 0.04% active. AID 717; in the data active means activation above about 37%
CYP2C9 inh = inhibitors of human CYP2C9 | P11712 | 96,000 tested, 20% active | AID 777 | CYP2C9 Supersomes, luciferin-H conversion, luminescence | inhibition, % at 5 µM;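 active means blocking of liver enzyme CYP2C9 beyond about 50% at 5 µM, limit read from the data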
Target sequence (P11712 whole entry, looked up): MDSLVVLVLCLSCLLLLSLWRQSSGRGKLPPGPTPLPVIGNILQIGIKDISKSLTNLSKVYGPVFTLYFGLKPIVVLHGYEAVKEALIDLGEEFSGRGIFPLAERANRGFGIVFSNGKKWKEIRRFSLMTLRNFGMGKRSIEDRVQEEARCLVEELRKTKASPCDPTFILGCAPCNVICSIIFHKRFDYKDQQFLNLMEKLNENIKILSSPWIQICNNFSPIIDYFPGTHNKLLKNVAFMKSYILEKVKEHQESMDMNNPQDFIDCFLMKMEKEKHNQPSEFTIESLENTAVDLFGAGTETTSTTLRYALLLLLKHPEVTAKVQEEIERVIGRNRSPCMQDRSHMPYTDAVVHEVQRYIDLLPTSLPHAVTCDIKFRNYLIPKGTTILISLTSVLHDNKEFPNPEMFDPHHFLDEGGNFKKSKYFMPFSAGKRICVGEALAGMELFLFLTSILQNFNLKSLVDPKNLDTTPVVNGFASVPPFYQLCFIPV
CYP2C9 act = increases human cytochrome P450 2C9 activity; 96,000 tested, 1.4% active; P11712; activation factor at 5 µM; recombinant CYP2C9, luciferin-H conversion, luminescence; stronger effect = higher value; factor 1 = untreated enzyme, 0 = blocked;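 active means activation factor of 2 or more for CYP2C9 at a 5 µM dose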
sEH inhibitor = blocks human soluble epoxide hydrolase activity. P34913. recombinant human sEH enzymatic activity assay. inhibition, % at 2 µM. 91,000 tested, 0.34% active. AID 707; in the data active means inhibition above about 80%
CYP2C19 activ = increases human CYP2C19 enzyme activity. P33261. recombinant CYP2C19, luciferin-H EGE luminescence; stronger effect = higher value; 0 = fully inhibited enzyme, 1 = untreated enzyme. activation factor at 5 µM. 96,000 tested, under 10 active. AID 1025;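 active means activation factor of at least 2 at 5 µM in the primary screen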
Hits are given with their value; i = inactive; nt = no result shown.

SMILES | CYP2C19 inh | sEH activator | CYP2C9 inh | CYP2C9 act | sEH inhibitor | CYP2C19 activ
COc1ccccc1CNC(=O)c1cc2c(s1)CS(=O)(=O)C2 | i | nt | i | i | nt | i
CC/C(C)=C1\SC(N2CCOCC2)=NC1=O | i | i | i | i | i | i
COc1cc(CNCCSc2nnnn2C)cc(OC)c1OC | 57 | i | i | i | i | i
O=C(Nc1ccc(Cl)cc1C(=O)NCCN1CCOCC1)c1ccco1 | i | i | 68.1 | i | i | i
Cc1onc(-c2ccccc2)c1C(=O)Nc1ccccc1N1CCOCC1 | 98.7 | nt | 81.2 | i | nt | i
Cc1[nH]c2ccccc2c1SCC(=O)N1CCCc2ccccc21 | 76 | i | i | i | i | i
O=C(Nc1cc(C(F)(F)F)ccc1N1CCOCC1)c1ccc(F)cc1 | 76.6 | i | i | i | i | i
COCCNC(=O)c1cnn2c(C(F)(F)F)cc(-c3ccc4c(c3)OCO4)nc12 | i | i | i | i | i | i
CCC(C)[C@H](NC(=O)N1CCN(c2cccc(C(F)(F)F)c2)CC1)C(=O)OC (stereo not given in full) | i | i | i | i | i | i
CCOc1cc(/C=N/NS(=O)(=O)c2ccccc2)ccc1OS(=O)(=O)c1ccc(C)cc1 | 99 | i | 100 | i | i | i
Cn1c(=O)oc2cc(S(=O)(=O)NC3CCCc4ccccc43)ccc21 (stereo not given) | i | i | i | i | i | i
CC(C)(C)C(=O)Nc1ccc(Oc2ccc3c(c2)C(=O)N(c2ccc(O)cc2)C3=O)cc1 | i | i | i | i | i | i
CCc1nc(N)c(C#N)c(-c2ccc(OC)c(OC)c2)c1C | i | i | i | i | i | i
CC(C)(Oc1ccc(Cl)cc1)C(=O)NCc1ccco1 | i | i | 51.6 | i | i | i
C/C(=N\NC(=S)NCCc1ccccc1)c1ccc(C)cc1 | nt | i | nt | nt | i | nt
CCCN(CCC)C(=O)CC(c1ccc(F)cc1)c1ccco1 (stereo not given) | 51 | i | 55 | i | i | i
CCC(C)N(NC(C)=O)c1nc(Cl)nc(NC(C)(C)C)n1 (stereo not given) | i | i | i | i | i | i
CNC(=O)c1nnn(Cc2ccccc2)c1NC(=O)C(F)(F)F | i | i | i | i | i | i
COc1cccc(NC(=O)CCCn2c(=S)[nH]c3ccccc3c2=O)c1 | 63 | i | 78 | i | i | i
COc1ccc(C(=O)COC(=O)CN2C(=O)NC(C)(C)C2=O)cc1OC | i | i | i | i | i | i
CC1(C)C(c2cccs2)=[N+]([O-])C2(CCCCC/C2=N\NC(N)=O)N1O (stereo not given) | i | i | i | i | i | i
CC(C)Cc1cc(C(=O)Nc2cc(Cl)ccc2Cl)no1 | i | i | i | 2.6 | i | i
CCC(C)Cn1c(C)nc2ccccc21 (stereo not given) | 52 | i | i | i | i | i
COc1ccc(S(=O)(=O)n2nc(OC(=O)c3cccs3)cc2N)cc1 | i | i | 73.4 | i | i | i
O=C(CSc1nc2ccccc2o1)NCc1ccc2c(c1)OCO2 | 100 | i | 95 | i | i | i
SMILES | CYP2C19 inh | sEH activator | CYP2C9 inh | CYP2C9 act | sEH inhibitor | CYP2C19 activ
Cc1[nH]c(=O)[nH]c(=O)c1S(=O)(=O)Nc1ccc(Oc2ccccc2)cc1 | 92 | i | 96 | i | i | i
Cc1cccc(-n2ccnc2SCC(=O)Nc2nccs2)c1C | 53 | i | i | i | i | i
CC(=O)C1=NN(c2ccccc2)C2(S1)S/C(=C\c1ccccc1)C(=O)N2c1ccccc1 (stereo not given) | i | i | 58 | i | i | i
COc1ccc([N+](=O)[O-])cc1NC1CCCCC1 | i | i | i | i | i | i
COCCCNCCCCOc1c(Cl)cc(C)cc1Br | i | i | i | i | i | i
Cc1ccc(S(=O)(=O)NCc2nnc(SCC(=O)Nc3cccc(C)c3C)n2C)cc1 | i | i | i | i | i | i
Cc1ccc(-c2ccc(/C=N/NC(=O)CN3CCCC3)o2)cc1Cl | i | i | i | i | i | i
CC(C(=O)N(C1CC1)C1(C(=O)Nc2ccccc2)CCCC1)N1C(=O)c2ccccc2C1=O (stereo not given) | i | nt | i | i | nt | i
CSc1nnc(-c2sc3cc(Cl)ccc3c2Cl)n1C | 52 | i | i | i | i | i
CCOc1ccccc1N1CCN(C(=O)c2ccncc2)CC1 | 99 | i | 67 | i | i | i
O=C(COc1ccc2c3c(c(=O)oc2c1)CCC3)c1ccc2c(c1)OCO2 | 58 | i | 82 | i | i | i
COC(=O)CCCC(=O)N1CCOCCN(C(=O)CCCC(=O)OC)CCOCC1 | i | i | i | i | i | i
CCOC(=O)C1CCCN(C/C(O)=C(\C#N)c2nc(-c3ccc(Cl)cc3)cs2)C1 (stereo not given) | i | i | 58 | i | i | i
CN(C)C(=O)N1CCC(C(=O)NCC2CCCO2)CC1 (stereo not given) | i | nt | i | i | nt | i

Screening results deposited in PubChem BioAssay by several laboratories.
